Laboratory results taken from PubChem BioAssay (NCATS).
Results filed as inconclusive are left out. Entries that show only a call come without a potency. Some compounds were tested as several samples or in several runs, with calls that do not always agree. Active and inactive are the calls of the source. The call rests on the fitted dose curve; in most records, active means well fitted curve in the direction sought with a large enough effect; inconclusive means small, poorly fitted or top-dose-only effect, or another doubt; inactive means no such curve, though single readings can be large; an effect the other way counts as inactive or inconclusive.

How the values were obtained:
[1] = target: Glutathione peroxidase 1 (Homo sapiens) (UniProt P07203); assay: Primary qHTS Assay for Inhibitors of Recombinant Selenoprotein Glutathione Peroxidase 1 (GPX1) (AID 1845191); further: nearly all actives have a fitted effect of over 65% in size; further: potency means the concentration at half of the fitted maximal effect
Summary of the method: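 10 nM GPX1 + cpd, 30 min RT; start w/ 1 mM GSH, 0.5 mM cumene hydroperoxide, 0.5 mM NADPH, 100 nM GR, 0.01% BSA; buffer 50 mM Tris-HCl pH 7.5, 2 mM EDTA, 150 mM NaCl; Fl 340/450, 0 & 15 min.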

[2] = target: Phospholipid hydroperoxide glutathione peroxidase GPX4 (Homo sapiens) (UniProt P36969); assay: Primary qHTS Assay for Inhibitors of Recombinant Selenoprotein Glutathione Peroxidase 4 (GPX4) (AID 1845192); further: nearly all actives have a fitted effect of over 65% in size; further: potency means the concentration at half of the fitted maximal effect
Summary of the method: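 NADPH consumption, followed by fluorescence at 340/450 nm between 0 and 15 min, reports GPX4 activity via coupled glutathione reductase (100 nM). Enzyme 200 nM was pre-exposed to compound 30 min; 0.5 mM cumene hydroperoxide and 1 mM GSH served as substrates.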

[3] = Primary fluorescence-based thiol-reactive (MSTI) qHTS assay for identification of artifact compounds. (AID 1845221); further: nearly all actives have a fitted effect of over 65% in size; further: potency means the concentration at half of the fitted maximal effect
Summary of the method: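 A multi-concentration qHTS design tested compounds against 4 uM MSTI, pH 7.4 phosphate-buffered saline. Plates were protected from light for 1 h at room temperature before imaging fluorescence.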

[4] = test system: Nanoluciferase (engineered Oplophorus gracilirostris luciferase); assay: Primary Nanoluciferase (NLuc) qHTS assay for identification of artifact compounds. (AID 1845222); further: series mostly up to about 54 µM
Summary of the method: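 Luminescence from secreted NLuc (filtered, 1:55-diluted S16 cell medium) read 5 min after Nano-Glo substrate; compounds preincubated 15 min, RT. Hill fits of inhibition normalized to DMSO and no-enzyme.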

[5] = Primary redox qHTS assay for identification of artifact compounds. (AID 1845223)
Summary of the method: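 Amplex Red (25 uM) and HRP (250 mU/mL) in HBSS, with compounds for 15 min, then 250 uM DTT for 30 min, room temperature, dark. Fluorescence 525/598 nm read; normalized to DMSO and 10 uM DA3003; Hill fit.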

[6] = target: Luciferin 4-monooxygenase (Photinus pyralis) (UniProt P08659); assay: Primary firefly luciferase (FLuc) qHTS assay for identification of artifact compounds. (AID 1845220); further: nearly all actives have a fitted effect of over 60% in size; further: potency means the concentration at half of the fitted maximal effect
Summary of the method: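 Compounds sat 15 min at room temperature with 10 uM luciferin and 10 uM ATP (pH 7.6 Tris acetate). Firefly luciferase (10 nM final) was then added, and luminescence was read 5 min later. Data normalized to no-enzyme and DMSO controls were Hill-fitted.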

Sequence of Glutathione peroxidase 1 (Homo sapiens) (P07203 whole entry, looked up): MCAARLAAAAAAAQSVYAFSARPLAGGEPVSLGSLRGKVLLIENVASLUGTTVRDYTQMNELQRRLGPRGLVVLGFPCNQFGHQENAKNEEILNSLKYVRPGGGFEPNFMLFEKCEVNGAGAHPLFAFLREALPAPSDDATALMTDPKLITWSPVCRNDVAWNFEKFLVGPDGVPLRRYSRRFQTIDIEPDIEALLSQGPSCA
Sequence of Phospholipid hydroperoxide glutathione peroxidase GPX4 (Homo sapiens) (P36969 whole entry, looked up): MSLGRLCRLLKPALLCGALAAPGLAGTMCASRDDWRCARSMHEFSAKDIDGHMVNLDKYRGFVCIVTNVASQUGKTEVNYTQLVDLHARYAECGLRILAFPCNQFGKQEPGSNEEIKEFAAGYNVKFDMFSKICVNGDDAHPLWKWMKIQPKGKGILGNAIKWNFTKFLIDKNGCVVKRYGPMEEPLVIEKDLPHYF

Row | Structure (SMILES) | Potency [1] | Potency [2] | Potency [3] | Potency [4] | Potency [5] | Potency [6]
1 | CCCCC1CCN(CCCN2C(=O)CCc3ccccc32)CC1 | inactive | inactive | inactive | inactive | inactive | 
2 | COc1cc2c(cc1OCCCN1CCCC1)N=C(N)C21CCC1 | inactive | inactive |  | inactive |  | 
3 | COC(=O)c1cc2c(C(F)(F)F)cc(-c3ccccc3)cc2n1O | inactive | inactive | 2.67 µM (active) | inactive | inactive | 
4 | CC1(C)Oc2ncnc(N)c2N=C1c1ccc(C23CCC(CC(=O)O)(CC2)CC3)cc1 | inactive | inactive | inactive | inactive | inactive | 
5 | CNc1nc(Nc2ccc(C(=O)N3CCOCC3)cc2OC)nc2[nH]cc(Cl)c12 | inactive | inactive | 1.68 µM (active) | inactive | inactive | 
6 | COc1ccc(OC)c(-c2ccc(NC(=O)c3ccncc3F)cc2)c1 | inactive | inactive | inactive | inactive | inactive | 
7 | O=C1c2ccc(Nc3ccc(F)cc3F)cc2CCc2ccc(OCC(O)CO)cc21 (stereo not drawn) | inactive | inactive | inactive | inactive | inactive | 
8 | CC(C)c1ccc(-c2cc(=O)c3ccccc3o2)cc1 | inactive | inactive | inactive | inactive | inactive | 
9 | O=C(COc1ccc2ccccc2c1Br)Nc1cccnc1 | inactive | inactive | inactive | inactive | inactive | 
10 | COC1CCN(c2cccc(-c3cc(NC(C)=O)nc(-n4nc(C)cc4C)n3)n2)CC1 | inactive | inactive | inactive | inactive | inactive | 
11 | Cc1ccc(NC(=O)C(C)C)cc1C1CCN(Cc2ccc(Oc3ccc(F)c(F)c3)cc2)CC1 | inactive | inactive |  | inactive |  | 
12 | CC(=O)OC1CCC2(C)C(CCC3(C)C2CC=C2C4C(C)C(C)CCC4(C)CCC23C)C1(C)C(=O)O (stereo not drawn) | inactive | inactive | inactive |  | inactive | 
13 | CC(C)=CCc1cc2c(cc1O)OC[C@H]1c3ccc(O)cc3O[C@@H]21 | inactive | inactive |  | inactive | inactive | 
14 | Nc1nc2c(cnn2CCCc2ccc(O)cc2)c2nc(-c3ccco3)nn12 | inactive | inactive | inactive | inactive | inactive | 
15 | O=C(O)CCc1nccc2c1[nH]c1ccccc12 | 25.5 µM (active) | 22.7 µM (active) |  | inactive | inactive | 
16 | NCCCC[C@H](NC(=O)[C@@H]1CCCN1C(=O)[C@@H]1CSSC[C@H](N)C(=O)N[C@@H](Cc2ccc(O)cc2)C(=O)N[C@@H](Cc2ccccc2)C(=O)N[C@@H](CCC(N)=O)C(=O)N[C@@H](CC(N)=O)C(=O)N1)C(=O)NCC(N)=O |  | 17.8 µM (active) |  |  |  | 
17 | COc1ccc(C#Cc2ccc(C(=O)N3CCC[C@@H](O)C3)c(F)c2)cc1 | inactive |  | inactive | inactive | inactive | inactive
18 | COc1ccc(-c2c(C)nn3c(NCCN4CCOCC4)cc(C)nc23)cc1OC | inactive |  |  | inactive |  | inactive
19 | CC1(C)S[C@@H]2[C@H](NC(=O)C(C(=O)Oc3ccc4c(c3)CCC4)c3ccccc3)C(=O)N2[C@H]1C(=O)O (stereo partly drawn) |  | 8.91 µM (active) |  |  |  | 

Row | Structure (SMILES) | Potency [1] | Potency [2] | Potency [3] | Potency [4] | Potency [5] | Potency [6]
20 | CS(=O)(=O)c1ccc(Oc2cc(F)cc(C#N)c2)c2c1[C@H](O)C(F)(F)C2 |  | inactive |  |  |  | 
21 | Cn1ncnc1[C@@H]1c2n[nH]c(=O)c3cc(F)cc(c23)N[C@H]1c1ccc(F)cc1 | inactive |  | inactive | inactive | inactive | inactive
22 | C=C1/C(=C/C=C2\CCC[C@]3(C)[C@@H]([C@@H](C)OCCC(O)(CC)CC)CC[C@@H]23)C[C@@H](O)C[C@@H]1O | inactive |  | inactive | inactive |  | inactive
23 | O=C(Nc1nc2ccc([N+](=O)[O-])cc2s1)C1CCCCC1 | inactive | inactive |  | inactive | inactive | 
24 | CC1(C)SCCN(S(=O)(=O)c2ccc(Oc3ccncc3)cc2)[C@H]1C(=O)NO | inactive | inactive |  | inactive | inactive | 
25 | CC/C(C)=C/C(=O)OC1C(OC2(C)CCC3C(C4C(C)CCC42)C3(C)C)OC(C)C(O)C1O (stereo not drawn) | inactive |  |  | inactive | inactive | inactive
26 | C/C1=C\CCC2=CC(OC2=O)C(C)(C)/C=C/C1=O (stereo not drawn) | inactive | inactive |  | inactive | inactive | 
27 | CC(C)NC(=O)COc1cccc(-c2nc(Nc3ccc4[nH]ncc4c3)c3ccccc3n2)c1 | inactive |  | inactive | inactive | inactive | inactive
28 | O=C([C@@H](Cc1cccc(C(F)(F)F)c1)NS(=O)(=O)c1cc(F)c2c(c1)CCNC2)N1CCCC1 | inactive |  | inactive | inactive | inactive | inactive
29 | CN(C)C(=O)Nc1cc(-c2ccccc2)ccc1N(C)C | inactive |  | 2.38 µM (active) | inactive | inactive | 
30 | CN[C@@H]1[C@H](O[C@H]2[C@H](O[C@@H]3[C@@H](O)[C@H](O)[C@@H](N=C(N)N)[C@H](O)[C@H]3N=C(N)N)O[C@@H](C)[C@]2(O)CO)O[C@@H](CO)[C@H](O)[C@H]1O | inactive |  | inactive | inactive | inactive | inactive
31 | CC(C)S(=O)(=O)c1ccc2nccc(Nc3ccc4scnc4c3)c2c1 | inactive |  | inactive | inactive | inactive | inactive
32 | CN1CC2CN(c3ccc4oc5ccccc5c(=O)c4c3)CC2C1 (stereo not drawn) | inactive | inactive |  | inactive | inactive | 
33 | CC[C@@H]1C[C@]1(NC(=O)[C@@H]1C[C@@H]2CN1C(=O)[C@H](C(C)(C)C)NC(=O)OCC(C)(C)CCCCc1cccc3c1CN(C3)C(=O)O2)C(=O)NS(=O)(=O)C1CC1 | inactive |  | inactive | inactive | inactive | inactive
34 | CNC(=O)c1ccc2c(c1)CCO[C@H]2CCN1CCN(c2ccc(OC)cc2)CC1 | inactive | inactive |  | inactive | inactive | 
35 | S=C(c1ccc(-c2ccc(Cl)c(Cl)c2)o1)N1CCCCC1 | 25.5 µM (active) |  |  | inactive | inactive | 1.69 µM (active)
36 | Cn1sc(=O)n(Cc2ccccc2)c1=O | inactive |  | inactive |  | inactive | 
37 | C#CC(=O)N(c1ccc(OC)cc1OC)C(C(=O)NCC(=O)OCC)c1cccs1 (stereo not drawn) | inactive |  | inactive | inactive | inactive | inactive
38 | Cn1ncnc1[C@H]1c2n[nH]c(=O)c3cc(F)cc(c23)N[C@@H]1c1ccc(F)cc1 | inactive |  | inactive | inactive | inactive | inactive

Row | Structure (SMILES) | Potency [1] | Potency [2] | Potency [3] | Potency [4] | Potency [5] | Potency [6]
39 | Oc1cccc(-c2c3nc(c(-c4cccc(O)c4)c4ccc([nH]4)c(-c4cccc(O)c4)c4nc(c(-c5cccc(O)c5)c5ccc2[nH]5)CC4)C=C3)c1 |  | inactive |  |  |  | 
40 | CC(=O)S[C@@H]1CC2=CC(=O)CC[C@]2(C)[C@H]2CC[C@@]3(C)[C@@H](CC[C@@]34CCC(=O)O4)[C@H]12 |  | inactive |  |  |  | 
41 | CC(C)S(=O)(=O)NC[C@@H]1CC(c2ccc(N3CCCC3)c(F)c2)=NO1 | inactive | inactive |  | inactive | inactive | 
42 | Clc1cccc(COc2cncc(N3CCNCC3)n2)c1 | inactive |  | inactive | inactive | inactive | inactive
43 | CS(=O)(=O)Nc1cc2occ(NC=O)c(=O)c2cc1Oc1ccccc1 |  | 18 µM (active) and inactive |  |  |  | 
44 | COC(=O)N1CC2(CC2)C[C@H](C(=O)NO)[C@H]1C(=O)N1CCN(c2ccccc2)CC1 |  | inactive |  |  |  | 
45 | O=C(Nc1ccccc1C(=O)Nc1ccc(CCO)cc1)c1ccc([N+](=O)[O-])cc1 | inactive | inactive |  | inactive | inactive | 
46 | CC[C@H](C)/C=C(C)/C=C/C1=CC2=CC(=O)[C@]3(C)OC(=O)[C@@H](C(C)=O)[C@@H]3C2=CO1 | inactive |  |  | inactive | inactive | inactive
47 | O=C(O)c1cc(N(Cc2ccc(C3CCCCC3)cc2)C(=O)c2ccc(Oc3ccccc3)cc2)ccc1O | inactive |  | inactive | inactive | inactive | inactive
48 | COc1ccc2cc(-c3cc(-c4cc(Cl)cc(Cl)c4)nn3C(C)c3ccc(C(=O)NCCC(=O)O)cc3)ccc2c1 (stereo not drawn) | inactive |  | inactive | inactive | inactive | inactive
49 | COc1ccc2cc3c(NC(=O)c4ccco4)nn(C)c3nc2c1 | inactive |  | inactive |  | inactive | inactive
50 | C/C=C/C=C/c1cc2c(C=O)c(O)c(CC=C(C)C)cc2o1 | inactive |  | 21.2 µM (active) | inactive | inactive | 
51 | O=C(NCC(=O)N1CCCC1)Nc1ccc2cnccc2c1 | inactive |  | inactive | inactive | inactive | inactive
52 | CCCn1cc2c(nc(NC(=O)Nc3ccc(OC)cc3)n3nc(-c4ccco4)nc23)n1 | inactive |  |  | inactive | inactive | inactive
53 | C=C(C(=O)O)[C@@H]1CC=C(CCC(C)=O)[C@@H](C)CC1 | inactive | inactive |  | inactive | inactive | 
54 | Cc1c(Cl)cccc1S(=O)(=O)Nc1nc(NCCc2ccccc2)nc2c1CN(Cc1ccccc1)CC2 |  | inactive | inactive | inactive |  | inactive
55 | CC1(NC(=O)c2ccc(C#Cc3cccc(F)c3)cn2)COC1 |  | inactive | inactive | inactive | inactive | inactive
56 | COc1cc(F)c(F)c(Nc2ccc(I)cc2F)c1NS(=O)(=O)C1(CC(O)CO)CC1 (stereo not drawn) |  | inactive | inactive | inactive |  | inactive
